An excerpt weighted towards active compounds, which were near 12% of everything screened.
G9a block = G9a (human) methyltransferase inhibition; hit rate 8.8% among 350,000; AID 504332; Potency, µM (top dose mostly 102 µM), most hits filed as inhibitors; Q96KQ7; G9a H3K9 monomethylation, AlphaScreen, 2 h; note: nearly all actives have a fitted effect of over 75% in size
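Using a bead-based AlphaScreen, monomethylated H3K9 product from 2 h room-temperature reactions (G9a 20 nM, peptide 500 nM, SAM 20 uM) was detected with 0.5 ug/mL rabbit anti-H3K9me1 antibody.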
HP1b chromo inh = inhibitors of HP1-beta chromodomain binding to methylated histone tails | hit rate 0.56% among 390,000 | Potency, µM (highest dose often 114 µM), hits mostly inhibitors | AID 540317 | P83916 | AlphaScreen HP1-beta / biotin-H3K9me3 peptide binding; note: nearly all actives have a fitted effect of over 70% in size
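HP1-beta protein (50 nM final) preincubated 30 min at room temperature with biotinylated H3(1-18)K9me3 peptide (50 nM) in PBS pH 7.4, 0.01% Tween-20, then compound added for 30 min. AlphaScreen streptavidin donor/nickel chelate acceptor beads (10 ug/mL final), 30 min dark, luminescence read.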
L3MBTL1 inh = blocks human L3MBTL1 | hit rate 0.66% among 230,000 | Potency, µM (top dose mostly 57.1 µM), most hits filed as inhibitors | Q9Y468 | AlphaScreen L3MBTL1–H3K9me1 peptide binding; note: nearly all actives have a fitted effect of over 60% in size
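AlphaScreen proximity signal between nickel-chelate acceptor and streptavidin donor beads (final 10 ug/mL) reports binding of 50 nM L3MBTL1 to 75 nM biotin-H3 K9me1 peptide; complex incubated with compounds 30 min at room temperature; cefsulodin titration as control.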
JMJD2A Tudor = inhibitors of human JMJD2A Tudor domain | Potency, µM (series often up to 114 µM), actives largely listed as inhibitors | AID 504339 | AlphaScreen JMJD2A-Tudor / H3K4me3 peptide binding | hit rate 4.4% among 390,000 | O75164; note: nearly all actives have a fitted effect of over 50% in size
Sfp inh = Sfp phosphopantetheinyl transferase inhibition | Q9F4F7 | Biochemical Sfp PPTase activity, qHTS | Potency, µM, hits mostly inhibitors | hit rate 3.5% among 310,000 | AID 1490;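 note: the enzyme is Sfp with the accession as filed and its product quenches rhodamine fluorescence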
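Step 1, compound plus 15 nM Sfp-PPTase, 15 min, room temperature. Step 2, add rhodamine-CoA (5 uM) and BHQ-2-YbbR (12.5 uM). Step 3, read 525/598 nm fluorescence at 0 and 30 min.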
BAZ2B inh = inhibitors of human BAZ2B bromodomain | Q9UIF8 | AlphaScreen BAZ2B-H3K14Ac peptide displacement | Potency, µM (series often up to 114 µM), usual class: inhibitors | hit rate 4.4% among 360,000 | AID 504333; note: nearly all actives have a fitted effect of over 60% in size
Target sequence (Q9UIF8 whole entry, looked up): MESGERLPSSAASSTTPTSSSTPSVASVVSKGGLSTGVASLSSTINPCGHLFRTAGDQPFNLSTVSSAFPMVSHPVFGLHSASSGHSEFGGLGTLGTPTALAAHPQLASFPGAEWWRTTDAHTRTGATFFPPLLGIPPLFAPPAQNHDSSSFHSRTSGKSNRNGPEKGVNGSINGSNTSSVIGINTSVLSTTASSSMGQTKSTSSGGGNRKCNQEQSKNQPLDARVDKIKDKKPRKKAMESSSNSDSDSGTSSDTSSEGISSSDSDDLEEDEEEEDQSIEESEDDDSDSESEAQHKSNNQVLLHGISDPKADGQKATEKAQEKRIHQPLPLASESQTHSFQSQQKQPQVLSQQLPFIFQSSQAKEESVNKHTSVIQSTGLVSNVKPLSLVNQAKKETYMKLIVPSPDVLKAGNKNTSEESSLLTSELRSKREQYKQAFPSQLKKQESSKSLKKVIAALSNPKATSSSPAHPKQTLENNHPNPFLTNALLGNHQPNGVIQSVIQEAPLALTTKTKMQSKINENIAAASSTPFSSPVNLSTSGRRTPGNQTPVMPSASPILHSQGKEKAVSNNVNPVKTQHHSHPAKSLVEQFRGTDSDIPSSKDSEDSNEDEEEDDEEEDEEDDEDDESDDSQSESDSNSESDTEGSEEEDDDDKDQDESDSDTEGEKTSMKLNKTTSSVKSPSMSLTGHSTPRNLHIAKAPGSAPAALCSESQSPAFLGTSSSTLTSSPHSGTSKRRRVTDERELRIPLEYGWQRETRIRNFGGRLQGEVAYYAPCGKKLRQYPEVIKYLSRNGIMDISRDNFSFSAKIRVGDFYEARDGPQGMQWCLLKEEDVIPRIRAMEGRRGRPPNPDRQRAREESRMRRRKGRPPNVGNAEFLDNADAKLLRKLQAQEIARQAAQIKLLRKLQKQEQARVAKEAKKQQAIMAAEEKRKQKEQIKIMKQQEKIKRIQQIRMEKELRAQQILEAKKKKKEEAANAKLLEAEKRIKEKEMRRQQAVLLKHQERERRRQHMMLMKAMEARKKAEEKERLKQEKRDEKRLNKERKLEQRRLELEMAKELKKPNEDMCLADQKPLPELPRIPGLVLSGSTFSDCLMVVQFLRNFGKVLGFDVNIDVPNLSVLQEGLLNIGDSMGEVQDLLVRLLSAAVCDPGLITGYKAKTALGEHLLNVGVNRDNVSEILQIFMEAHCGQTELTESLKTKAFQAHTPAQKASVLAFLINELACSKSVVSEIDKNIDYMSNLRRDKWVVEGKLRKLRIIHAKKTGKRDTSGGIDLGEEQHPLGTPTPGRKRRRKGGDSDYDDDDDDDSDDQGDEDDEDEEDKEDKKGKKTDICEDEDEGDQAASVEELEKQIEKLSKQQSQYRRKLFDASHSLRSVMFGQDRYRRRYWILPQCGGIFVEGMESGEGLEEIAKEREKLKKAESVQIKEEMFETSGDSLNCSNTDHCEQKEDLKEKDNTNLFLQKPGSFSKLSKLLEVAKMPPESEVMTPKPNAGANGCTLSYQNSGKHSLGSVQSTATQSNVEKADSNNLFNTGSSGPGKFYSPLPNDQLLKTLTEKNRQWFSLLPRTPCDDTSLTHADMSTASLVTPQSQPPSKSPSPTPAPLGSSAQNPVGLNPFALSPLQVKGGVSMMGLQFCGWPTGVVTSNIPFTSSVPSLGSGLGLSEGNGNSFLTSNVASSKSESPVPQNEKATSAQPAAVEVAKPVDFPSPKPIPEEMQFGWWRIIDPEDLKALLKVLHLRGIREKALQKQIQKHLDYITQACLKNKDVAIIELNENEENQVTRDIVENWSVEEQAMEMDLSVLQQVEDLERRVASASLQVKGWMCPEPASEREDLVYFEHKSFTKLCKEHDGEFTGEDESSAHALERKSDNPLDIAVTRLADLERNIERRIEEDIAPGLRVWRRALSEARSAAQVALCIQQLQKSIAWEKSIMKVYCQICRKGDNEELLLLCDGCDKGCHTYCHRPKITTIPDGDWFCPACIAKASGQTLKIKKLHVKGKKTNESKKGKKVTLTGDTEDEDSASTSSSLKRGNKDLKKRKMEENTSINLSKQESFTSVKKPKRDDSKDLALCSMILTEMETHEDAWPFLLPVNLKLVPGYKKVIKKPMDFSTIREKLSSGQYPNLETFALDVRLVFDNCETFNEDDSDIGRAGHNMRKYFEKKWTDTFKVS
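Compounds, titrated to a top concentration of 110 uM, were incubated 30 min at room temperature with preformed BAZ2B/acetyl-K14 H3 peptide complex (50 nM each). Proximity signal was measured by AlphaScreen after 20 min with beads.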
A number is an active result; – = inactive; ? = inconclusive; · = no result given; [ ] = another dose, or the depositor's remark. Calls come from the whole dose curve; as a rule, active = well fitted curve in the direction sought with a large enough effect; inconclusive = small, poorly fitted or top-dose-only effect, or another doubt; inactive = no such curve, though single readings can be large; an effect the other way counts as inactive or inconclusive.

SMILES | G9a block | HP1b chromo inh | L3MBTL1 inh | JMJD2A Tudor | Sfp inh | BAZ2B inh
O=C(COC(=O)c1ccco1)NCc1ccc2c(c1)OCO2 | – | – | · | – | – | –
CCOc1ccccc1NC(=O)CSC1=Nc2ccccc2C2=NC(CC(=O)NCc3ccc4c(c3)OCO4)C(=O)N12 (centres undefined) | – | – | · | – | · | –
CC(C)C(Nc1ccc(C(F)(F)F)cc1[N+](=O)[O-])C(=O)O (centres undefined) | ? | – | – | – | – | ·
Fc1ccccc1/C=C1\CCCC2=C1Nc1nnnn1C2c1ccccc1F (centres undefined) | 50.1µM | – | – | – | – | –
CCC(=Nc1ccccc1OC)C1=C(O)CC(c2ccccc2)CC1=O (centres undefined) | ? | – | · | – | – | –
COc1cccc(Cn2c(CNC(=O)c3cc([N+](=O)[O-])ccc3Cl)nc3cccnc32)c1 | – | – | · | – | · | –
COc1cc(C2NC(=S)NC(O)(C(F)(F)F)C2C(=O)c2cccs2)cc(OC)c1O (centres undefined) | 79µM | – | – | – | – | –
COc1ccc(-c2nc(-n3c(C)c(C(C)=O)c(C(C)=O)c3C)sc2C)cc1 | ? | – | – | ? | – | ?
Cc1cc(Cl)ccc1NS(=O)(=O)c1cc2[nH]c(=O)c(=O)[nH]c2cc1C | – | – | · | – | · | –
CCc1ccccc1Nc1nc(-c2cccnc2)cs1 | · | – | – | – | – | ?
COc1ccc(C(=O)n2nc(-c3ccco3)nc2N)cc1 | 18µM | – | – | ? | – | –
Cc1cnc(CNc2cc(-c3cccc(NS(C)(=O)=O)c3)ncn2)cn1 | –[0.501 µM] | · | · | · | – | ·
Cc1nnc(SCC(=O)c2ccc(S(=O)(=O)N3CCOCC3)cc2)n1-c1ccccc1 | ? | – | – | ? | 32µM | –
COc1ccc(S(=O)(=O)N(CCC(=O)O)Cc2ccccc2)cc1 | – | – | – | – | – | –
CC(c1ccccc1)n1c(S(=O)(=O)O)nc2ccccc21 (centres undefined) | – | – | – | – | – | –
COc1ccc(-c2csc(Cc3nnc(N4CCOCC4)n3-c3ccccc3)n2)cc1 | 50µM | – | – | – | – | –
O=[N+]([O-])c1ccc(O)c(C2=NNC(c3ccccc3F)C2)c1 (centres undefined) | 39.8µM | – | – | ? | – | –
CCC/C(=C1/C(=O)CC(C)(C)C(C(=O)OC)C1=O)N1CCCC1 (centres undefined) | 71µM | – | – | – | – | –
COc1ccc(N2CCN(C(=O)COC(=O)Cc3ccc(F)cc3)CC2)cc1 | 45µM | – | – | – | · | –
CCOC(=O)C1=C(C)OC(N)=C(C#N)C1c1cc2ccccc2nc1N1CCCCC1 (centres undefined) | 11µM | – | – | – | – | –
Cc1cc(/C=N/n2cnnc2)c(C)n1-c1ccc(C(=O)O)cc1 | – | – | – | – | – | ·
CCSc1ncc(/C=N/Nc2ccc(F)cc2)n1C | 25.1µM | – | – | ? | – | ?
COc1ccc(N2CCN(C(=O)C3CCCN(S(=O)(=O)c4c(C)noc4C)C3)CC2)cc1 (centres undefined) | 32µM | – | – | – | – | ?
O=C(O)c1ccc2nc(-c3ccccc3)sc2c1 | – | – | – | – | – | –
CC(C)(C)C(=O)NC(=S)Nc1ccccn1 | – | – | – | – | – | –
SMILES | G9a block | HP1b chromo inh | L3MBTL1 inh | JMJD2A Tudor | Sfp inh | BAZ2B inh
O=C(CN1C(=O)/C(=C/c2ccco2)SC1=S)NC1CCS(=O)(=O)C1 (centres undefined) | 40µM | – | · | ? | 25µM | ?
O=C1c2ccccc2C(=O)N1c1ccncc1 | · | · | · | – | · | ·
CCN(CCCNc1ncnc2nc[nH]c12)c1cccc(C)c1 | 18µM | – | – | 40µM | – | 50µM
COc1cccc(-n2c(-c3ccc(C)cc3)cc3c2CC(C)(C)CC3=O)c1 | ? | – | · | ? | · | 11µM
Clc1ccccc1CNc1ncnc2c1c(-c1ccccc1)cn2-c1ccccc1 | – | – | · | – | · | –
COc1ccccc1NC(=O)Cn1cc(C(=O)c2ccncc2)c(=O)c2cc(C)ccc21 | – | – | · | – | · | –
COc1cc(CN2CCN(c3cccc(C)c3C)CC2)cc(OC)c1O | ? | – | – | 1µM | – | 50.1µM
CCCC(=O)NC(=S)c1c(C)n(C)n(-c2ccccc2)c1=O | 45µM | – | – | – | – | –
CC1(C)CC(N2CCN(c3ccccc3)CC2)=CC(=[N+]2CCCC2)C1 | 45µM | – | – | ? | – | –
O=C(NNc1cccc(Cl)n1)c1ccccc1CC[N+](=O)[O-] | – | – | – | 22µM | – | –
C/C(=C\COc1c2ccoc2cc2oc(=O)ccc12)CCC(O)C(C)(C)O (centres undefined) | · | · | · | · | – | ·
O=C(NC(=S)NCc1cccnc1)c1ccccc1 | – | – | – | – | – | –
CN1CCCN(Cc2ccccc2C(F)(F)F)CC1 | ? | ? | – | 0.708µM | – | 50.1µM
Cc1cccc(OC(C)C(=O)Nc2ccc(N3CCCCC3)cc2)c1 (centres undefined) | 22.4µM | – | – | ? | · | ?
Cc1c(Cl)cccc1NC(=S)N=Nc1c(O)n(CN2CCOCC2)c2ccccc12 | ? | – | – | ? | – | ?
COc1ccccc1CN1CC(C(=O)NC2CCOCC2)CCC1=O (centres undefined) | · | – | · | – | – | –
COc1cccc(Cn2c(=O)c(CCc3ccccc3)nc3cnc(N4CCNCC4)nc32)c1 | –[0.501 µM] | · | · | · | 79.4µM | ·
COC(=O)c1scc(-c2ccc(C)cc2)c1S(=O)(=O)N1CCN(c2ccc(F)cc2)CC1 | ? | ? | · | – | · | –
COc1ccc(CN2CCN(Cc3ccc4ccccc4c3)CC2)cc1OC | –[2.33 µM] | 25µM | · | 2.8µM | ? | 16µM
COc1ccc(CCNC(=O)CCCc2ccccc2)cc1OC | – | – | · | – | – | –
COC(=O)c1sccc1S(=O)(=O)N(CC(=O)NCc1ccc(F)cc1)c1ccc(C)c(C)c1 | – | – | · | – | · | –
O=C(Nc1ccc(S(=O)(=O)Nc2nccs2)cc1)C1=NN(c2ccccc2)C(=O)CC1 | 45µM | – | – | – | – | –
O=C(Nc1ccc(F)cc1F)c1cc(-c2ccccc2O)no1 | – | – | · | – | · | –
Cc1ccc(OCCCCN2CCC(C)CC2)cc1 | – | ? | · | 3.16µM | – | 50.1µM
CC1=CC(C)(C)Nc2ccc(OC(=O)C(C)N3C(=O)c4ccccc4C3=O)cc21 (centres undefined) | 10µM | ? | ? | ? | – | 22µM
SMILES | G9a block | HP1b chromo inh | L3MBTL1 inh | JMJD2A Tudor | Sfp inh | BAZ2B inh
Cc1c(C#N)c2ccccc2n1C | – | – | · | – | – | –
CN(Cc1ccco1)c1ncnc2ccc(-c3ccccc3Cl)cc12 | –[12.7 µM] | – | – | ? | ? | –
Cc1cc(/C=N/n2cnnc2)c(O)c([N+](=O)[O-])c1 | – | – | – | – | – | ?
CCCC(=O)Nc1ccc(C(N)=O)cc1 | – | – | – | – | – | –
NC(=O)c1cc2ccccc2o/c1=N\NC(=O)c1ccccc1O | 31.6µM | – | · | – | – | ?
Cc1ccc(S(=O)(=O)N2CCN(c3nc(-c4cncn4C)nc4ccccc34)CC2)cc1 | · | – | · | ? | · | ·

Source: PubChem BioAssay (National Center for Advancing Translational Sciences (NCATS))
